Data on 39 compounds can be found in PubChem BioAssay (NCATS).

Structures are written as SMILES. Inconclusive results are not listed. A number with no mark means an inactive call. Activity calls are given as the source filed them. Calls follow the shape of the dose curve; as a rule, active = well fitted cell-killing curve with a large enough effect; inconclusive = small, poorly fitted or top-dose-only effect, or effect the other way; inactive = no such curve, though single readings can be large or run the other way.
Potency is read from the fitted curve at half-maximal effect.

The first assay can be described thus: Viability qHTS for spleen associated tyrosine kinase inhibitor (SYKi) naive MV4-11 cells (AID 1963823). Also: nearly all actives have a fitted effect of over 40% in size. The note with it: MV4-11 AML viability, CellTiter-Glo luminescence, 72 h; series mostly up to 45 µM. The method, boiled down:
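In this viability screen, compounds acted on SYK inhibitor naive MV4-11 cells for three days (72 hr, 37 C). Remaining viable cells were measured by CellTiter-Glo luminescence following a 10 min room-temperature development.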
A general note: Quantitative high-throughput screening tests each substance at several concentrations.
Turning to `COc1ccc(/C=C/C(=O)O[C@@H]2[C@@H](O)[C@H](C)O[C@@H](O[C@H]3[C@@H]4C=CO[C@@H](O[C@H]5O[C@@H](CO)[C@H](O)[C@@H](O)[C@@H]5O)[C@@H]4[C@@]4(CO)O[C@@H]34)[C@@H]2OC(C)=O)cc1`, the Potency entry is “inactive”.
On to `C[C@@H]1O[C@@H](O[C@@H]2[C@@H](O)[C@@H](O)[C@H](O[C@@H]3[C@@H](O)[C@@H](O[C@]4(CO)O[C@H](CO)[C@@H](O)[C@@H]4OC(=O)/C=C/c4ccc(O)cc4)O[C@H](CO)[C@H]3OC(=O)/C=C/c3ccc(O)cc3)O[C@H]2C)[C@H](O)[C@H](O)[C@H]1O`, for which the viability (% of control) is 81.6% [at 9.25 µM].
As to `CC(C)(O)C1CC=C(C(=O)OC[C@H]2O[C@@H](Oc3cc(C(=O)O)cc(O)c3O)[C@H](O)[C@@H](O)[C@@H]2O)CC1` (stereo partly specified), the Potency entry is “inactive”.
On the same count and under the same terms, next, `COc1cc(C2OCC3(O)C(c4ccc(O[C@@H]5O[C@H](CO)[C@@H](O)[C@H](O)[C@H]5O)c(OC)c4)OCC23O)ccc1O` (stereo partly specified): “inactive”; `CC(C)(N)c1cc(C(=O)N[C@@H]2CCc3ccc(Oc4ccnc5c4CCC(=O)N5)cc3C2)cc(C(F)(F)F)c1`: 0.92 µM (active).
Same read-out and setting: in the case of `C=C1C(=O)OC2/C=C(\C)CC/C=C(\C=O)C(OC)C(OC(=O)C(C)CC)C12` (stereo unspecified) it was 3.21 µM (active).
Still for that read-out and setting: next, `CC(C)(C)c1ccc(C(=O)Nc2cn3cc(-n4ccnc4)ccc3n2)cc1`: 1.84 µM (active); `CCOC(=O)CCNc1cc(N2CCc3ccccc3CC2)nc(-c2cccnc2)n1`: “inactive”.
In the case of `CCCC(=O)O[C@]1(C(=O)CCl)[C@@H](C)C[C@H]2[C@@H]3CCC4=CC(=O)C=C[C@]4(C)[C@@]3(F)C(=O)C[C@@]21C`, the Potency was 11.9 µM (active).
For `C[C@]12CC[C@@H]3c4ccc(O[C@@H]5O[C@H](C(=O)O)[C@@H](O)[C@H](O)[C@H]5O)cc4CC[C@H]3[C@@H]1CCC2=O`, the Potency result was “inactive”.
On to `CC[C@H]1OC(=O)[C@H](C)[C@@H](O[C@H]2C[C@@](C)(OC)[C@@H](O)[C@H](C)O2)[C@H](C)[C@@H](O[C@@H]2O[C@H](C)C[C@H](N(C)C)[C@H]2O)[C@](C)(O)C[C@@H](C)/C(=N/OCOCCOC)[C@H](C)[C@@H](O)[C@]1(C)O`, for which the Potency entry is “inactive”.
Take `CC/C=C\C[C@H]1C(=O)C=C[C@@H]1CCCCCCCC(=O)O`: the Potency is 16.4 µM (active).

The nature of another assay: Viability qHTS for spleen associated tyrosine kinase inhibitor (SYKi) drug resistant MV4-11 cells (AID 1963824). Also: nearly all actives have a fitted effect of over 35% in size. The note with it: SYKi-resistant MV4-11 viability, CellTiter-Glo, 72 h; series mostly up to 45 µM. Summed up:
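SYK-inhibitor-resistant MV4-11 AML cells were seeded at 500 per well onto compound and cultured 72 hours (37 °C, 5% CO2). CellTiter-Glo was then added, and after 10 min at room temperature, luminescence gave viability.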
Turning to `O=C(O[C@H]1[C@@H]2C[C@@H]3OC[C@@](O)([C@H]2[C@H](O[C@@H]2O[C@H](CO)[C@@H](O)[C@H](O)[C@H]2O)O3)[C@@H]1O)c1ccccc1`, the Potency entry is “inactive”.
The same measure, in the same setting: in the case of `C=C(C)C(=O)O[C@H]1C[C@@](C)(OC(C)=O)[C@@]2(O)CC[C@@](C)(O)[C@H](OC(C)=O)[C@@]23OC(=O)C(COC)=C13` it was 11.2 µM (active); in that of `C=C1C2(CCC(=O)OC2(C)C)CC(OC(=O)/C(C)=C/C)C2(C)C13OC14C(=O)OC(C)(C(=O)C12C(=O)OC4C)C3OC(C)=O` (stereo unspecified), “inactive”.
Consider `CC#CC(=O)N1CC[C@@H](n2c(=O)n(-c3ccc(Oc4ccccc4)cc3)c3c(N)ncnc32)C1`, for which the Potency was 8.33 µM (active).
In the case of `COc1ccc(/C=C/C(=O)O[C@@H]2[C@@H](OC(C)=O)[C@@H](OC(C)=O)[C@H](O[C@H]3[C@@H]4C=CO[C@@H](O[C@@H]5O[C@H](CO)[C@@H](O)[C@H](O)[C@H]5O)[C@@H]4[C@@]4(CO)O[C@@H]34)O[C@H]2C)cc1`, the Potency entry was “inactive”.
Same read-out and setting: in the case of `CONC(=O)c1ccccc1Nc1cc(Nc2cc(C)nn2C(C)C)ncc1Cl` it was 13.2 µM (active).
Turning to `CC(C)n1cc(-c2ccc(Oc3ccccc3)cc2)c2c(N)ncnc21`, the Potency was 0.206 µM (active).
Still for that read-out and setting: in the case of `Cc1ccc2c(c1)C=Cc1cc(C)ccc1C2c1cn(Cc2ccc(C(=O)Nc3nn[nH]n3)o2)c(=O)[nH]c1=S` it was “inactive”; in that of `CC(=O)OCC(=O)O[C@@H]1[C@H]2[C@@H](OC(=O)c3ccccc3)[C@@H](C)C[C@]2(O)[C@H](OC(C)=O)C2(C)[C@H]3CC(C)(C)C(=O)[C@@H]3CC1(OC(C)=O)[C@@H]2OC(C)=O` (stereo partly specified), “inactive”.
Same read-out and setting: next, `O=C(Nc1ccc(S(=O)(=O)C(F)(F)F)cc1)C1=CCN(c2ncccc2C(F)(F)F)CC1`: 3.66 µM (active).
Consider `C[C@@H]1O[C@@H](O[C@H]2[C@H](O[C@H]3[C@H](O[C@H]4CC[C@@]5(C)C(CC[C@]6(C)C5CC=C5[C@@H]7CC(C)(C)C[C@@H](O)[C@]7(C)CC[C@]56C)[C@@]4(C)CO)O[C@H](C(=O)O)[C@@H](O)[C@@H]3O)O[C@H](C(=O)O)[C@H](O)[C@@H]2O)[C@H](O)[C@H](O)[C@H]1O` (stereo partly specified), for which the viability, % of control was 86.7% [at 9.25 µM].
On to `CC(CC(C)O[C@@H]1O[C@H](CO)[C@@H](O)[C@H](O)[C@H]1O)OC(=O)/C=C/c1ccc(O)cc1` (stereo partly specified), for which the Potency entry was “inactive”.
Same read-out and setting: next, `NC(=O)c1cccc(-c2cc(O)cc(OC(=O)NC3CCCCC3)c2)c1`: “inactive”; `CC(=O)O[C@@H]1CC[C@@]2(C)[C@H](CC[C@@H]3[C@@H]2C[C@H](OC(C)=O)[C@]2(C)[C@@H](C(C)=O)CC[C@@H]32)C1`: 8.2 µM (active); `O=C1OC(/C=C/c2ccccc2)=NC/1=C\c1cccnc1`: “inactive”.
As for `CC1=C(C(=O)Nc2cc(Cl)ccc2Cl)C(c2ccco2)C2=C(CCCC2=O)N1` (stereo unspecified), the Potency is 16.4 µM (active).
Same read-out and setting: next, `CN1CCN(CCCN2c3ccccc3Sc3ccc(S(=O)(=O)N(C)C)cc32)CC1`: 10.6 µM (active); `CC(C)n1nc(-c2ccc(NC(=O)Nc3cccc(C(F)(F)F)c3)cc2)c2c(N)ncnc21`: “inactive”.
On the same count and under the same terms, in the case of `COc1cc(C(=O)OC[C@@]2(O)CO[C@@H](O[C@H]3[C@H](Oc4ccc(C(=O)O)cc4OC)O[C@H](CO)[C@@H](O)[C@@H]3O)[C@@H]2O)ccc1O` it was “inactive”.
Same read-out and setting: in the case of `COC(=O)C1=COC(O[C@@H]2O[C@H](CO[C@@H]3O[C@H](COC(=O)/C=C\c4ccc(O)cc4)[C@@H](O)[C@H](O)[C@H]3O)[C@@H](O)[C@H](O)[C@H]2O)C2C(CO)=CCC12` (stereo partly specified) it was “inactive”.
Consider `CCN(CC)CCCS(=O)(=O)N[C@H](CCc1ccccc1)c1nc(Cc2ccc(Br)cc2)no1`, for which the Potency was 20.6 µM (active).
Still for that read-out and setting: in the case of `O=C(N/N=C/c1ccccc1O)c1ccncc1` it was 0.75 µM (active); in that of `COC1CC(O[C@H]2CC[C@]3(C)C4CC[C@@]5(C)C(=O)[C@]4(CC[C@@H]3C2)CC[C@@H]5C2=CC(=O)OC2)OC(C)C1OC1OC(COC2OC(CO)C(O)C(O)C2O)C(O)C(O)C1O` (stereo partly specified), 1.23 µM (active).
As for `Nc1nc(Nc2ccc3c(c2)CCC(N2CCCC2)CC3)nn1-c1cc2c(nn1)-c1ccccc1CCC2` (stereo unspecified), the Potency is 0.366 µM (active).
As to `CCC(C)CNCC(=O)N1CCC2SC=CC2C1COc1cccc(C)c1` (stereo unspecified), the Potency is 10.3 µM (active).
In the case of `C=CC1(C)CC(OC(=O)C(=C)C(O)COC(C)=O)C(C(=C)C(=O)OC)C(O)C1C(=C)CO` (stereo unspecified), the Potency is 10 µM (active).
On the same count and under the same terms, in the case of `OC[C@H]1O[C@@H](O[C@H]2[C@H](OCCc3ccccc3)O[C@H](CO)[C@@H](O)[C@@H]2O)[C@H](O)[C@@H](O)[C@@H]1O` it was “inactive”; in that of `COc1ccc(/C=C/C(=O)O[C@@H]2[C@@H](O)[C@H](C)O[C@@H](O[C@H]3[C@@H]4C=CO[C@@H](O[C@H]5O[C@@H](CO)[C@H](O)[C@@H](O)[C@@H]5O)[C@@H]4[C@@]4(CO)O[C@@H]34)[C@@H]2OC(C)=O)cc1`, “inactive”.
Consider `C[C@@H]1O[C@@H](O[C@@H]2[C@@H](O)[C@@H](O)[C@H](O[C@@H]3[C@@H](O)[C@@H](O[C@]4(CO)O[C@H](CO)[C@@H](O)[C@@H]4OC(=O)/C=C/c4ccc(O)cc4)O[C@H](CO)[C@H]3OC(=O)/C=C/c3ccc(O)cc3)O[C@H]2C)[C@H](O)[C@H](O)[C@H]1O`, for which the viability, % of control was 117% [at 9.25 µM].
For the compound `CC(C)(O)C1CC=C(C(=O)OC[C@H]2O[C@@H](Oc3cc(C(=O)O)cc(O)c3O)[C@H](O)[C@@H](O)[C@@H]2O)CC1` (stereo partly specified), the Potency result is “inactive”.
On the same count and under the same terms, next, `COc1cc(C2OCC3(O)C(c4ccc(O[C@@H]5O[C@H](CO)[C@@H](O)[C@H](O)[C@H]5O)c(OC)c4)OCC23O)ccc1O` (stereo partly specified): “inactive”; `CC(C)(N)c1cc(C(=O)N[C@@H]2CCc3ccc(Oc4ccnc5c4CCC(=O)N5)cc3C2)cc(C(F)(F)F)c1`: 1.3 µM (active); `C=C1C(=O)OC2/C=C(\C)CC/C=C(\C=O)C(OC)C(OC(=O)C(C)CC)C12` (stereo unspecified): 2.02 µM (active).
On to `CC(C)(C)c1ccc(C(=O)Nc2cn3cc(-n4ccnc4)ccc3n2)cc1`, for which the Potency was 5.17 µM (active).
As for `CCOC(=O)CCNc1cc(N2CCc3ccccc3CC2)nc(-c2cccnc2)n1`, the Potency was 14.6 µM (active).
Consider `CCCC(=O)O[C@]1(C(=O)CCl)[C@@H](C)C[C@H]2[C@@H]3CCC4=CC(=O)C=C[C@]4(C)[C@@]3(F)C(=O)C[C@@]21C`, for which the Potency is 13.3 µM (active).
Same read-out and setting: in the case of `C[C@]12CC[C@@H]3c4ccc(O[C@@H]5O[C@H](C(=O)O)[C@@H](O)[C@H](O)[C@H]5O)cc4CC[C@H]3[C@@H]1CCC2=O` it was “inactive”; in that of `CC[C@H]1OC(=O)[C@H](C)[C@@H](O[C@H]2C[C@@](C)(OC)[C@@H](O)[C@H](C)O2)[C@H](C)[C@@H](O[C@@H]2O[C@H](C)C[C@H](N(C)C)[C@H]2O)[C@](C)(O)C[C@@H](C)/C(=N/OCOCCOC)[C@H](C)[C@@H](O)[C@]1(C)O`, “inactive”; in that of `CC/C=C\C[C@H]1C(=O)C=C[C@@H]1CCCCCCCC(=O)O`, 23.1 µM (active).
